# Data as given in PubChem BioAssay (Tox21).
# Where “and” joins values, the source holds several entries; their conditions need not be identical. Equal values may be shown once. Unmarked numbers belong to inactive results. Results filed as inconclusive are left out. Entries that show only a call come without a potency. Calls of active or inactive are those of the source. Unless noted, the call rests on the fitted dose curve; in most records, active means well fitted curve in the direction sought with a large enough effect in the repeat runs; inconclusive means weak or mixed curves; inactive means no such curve, though single readings can be large; an effect the other way counts as inactive or inconclusive.
# Experiments:
# [1] = molecular target: Acetylcholinesterase (Homo sapiens) (UniProt P22303); assay: Acetylcholinesterase (AChE) small molecule antagonists: enzyme-based qHTS assay (AID 1347397; calls by dose curve; further: nearly all actives have a fitted effect of over 55% in size; further: potency means the concentration at half of the fitted maximal effect); conditions: Potency: AChE enzyme activity inhibition; outcome: AChE enzyme activity inhibition
# Sequence of Acetylcholinesterase (Homo sapiens) (P22303 whole entry, looked up): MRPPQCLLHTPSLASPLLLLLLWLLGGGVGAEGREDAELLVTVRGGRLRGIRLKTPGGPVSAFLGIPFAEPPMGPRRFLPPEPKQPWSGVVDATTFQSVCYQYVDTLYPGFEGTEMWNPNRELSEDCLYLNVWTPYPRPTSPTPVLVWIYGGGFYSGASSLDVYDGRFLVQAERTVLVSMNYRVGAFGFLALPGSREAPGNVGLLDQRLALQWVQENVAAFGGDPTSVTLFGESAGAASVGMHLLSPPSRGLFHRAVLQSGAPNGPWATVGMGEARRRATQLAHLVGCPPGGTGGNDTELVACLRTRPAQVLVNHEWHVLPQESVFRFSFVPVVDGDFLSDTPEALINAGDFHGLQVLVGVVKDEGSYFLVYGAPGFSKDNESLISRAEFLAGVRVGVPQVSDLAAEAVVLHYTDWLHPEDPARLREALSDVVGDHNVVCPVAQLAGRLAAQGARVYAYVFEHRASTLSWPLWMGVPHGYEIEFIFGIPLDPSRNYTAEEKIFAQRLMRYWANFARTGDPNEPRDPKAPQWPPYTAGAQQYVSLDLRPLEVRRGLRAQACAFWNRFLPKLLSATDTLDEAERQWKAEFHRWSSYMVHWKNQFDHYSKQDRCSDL
# How it was run: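 Enzyme inhibition was scored from DTNB-detected thiocholine formed by recombinant human AChE acting on acetylthiocholine. The 30 min compound preincubation and 10 min substrate reaction were both run at room temperature, with DMSO as vehicle control.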
# [2] = molecular target: Acetylcholinesterase (Homo sapiens) (UniProt P22303); assay: Acetylcholinesterase (AChE) small molecule antagonists: enzyme-based qHTS assay with human liver microsomes (AID 1347399; calls by dose curve; further: nearly all actives have a fitted effect of over 60% in size); conditions: Potency: qHTS inhibition; outcome: qHTS inhibition
# How it was run: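 Recombinant human AChE (50 mU/mL in the enzyme mix) and human liver microsomes (0.25 mg/mL final) were preincubated with compound and NADPH (0.25 mg/mL final) for 30 min at 37 C. Acetylthiocholine/DTNB was then added; thiocholine was read colorimetrically after 10 min at room temperature.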
# [3] = molecular target: Cytochrome P450 2D6 (Homo sapiens) (UniProt P10635); assay: Cytochrome P450 Family 2 Subfamily D Member 6 (CYP2D6) small molecule antagonists: luciferase reporter qHTS assay (AID 1671196); further: nearly all actives have a fitted effect of over 50% in size; further: potency means the concentration at half of the fitted maximal effect; on activity change, negative = inhibition: series mostly up to about 120 µM
# Sequence of Cytochrome P450 2D6 (Homo sapiens) (P10635 whole entry, looked up): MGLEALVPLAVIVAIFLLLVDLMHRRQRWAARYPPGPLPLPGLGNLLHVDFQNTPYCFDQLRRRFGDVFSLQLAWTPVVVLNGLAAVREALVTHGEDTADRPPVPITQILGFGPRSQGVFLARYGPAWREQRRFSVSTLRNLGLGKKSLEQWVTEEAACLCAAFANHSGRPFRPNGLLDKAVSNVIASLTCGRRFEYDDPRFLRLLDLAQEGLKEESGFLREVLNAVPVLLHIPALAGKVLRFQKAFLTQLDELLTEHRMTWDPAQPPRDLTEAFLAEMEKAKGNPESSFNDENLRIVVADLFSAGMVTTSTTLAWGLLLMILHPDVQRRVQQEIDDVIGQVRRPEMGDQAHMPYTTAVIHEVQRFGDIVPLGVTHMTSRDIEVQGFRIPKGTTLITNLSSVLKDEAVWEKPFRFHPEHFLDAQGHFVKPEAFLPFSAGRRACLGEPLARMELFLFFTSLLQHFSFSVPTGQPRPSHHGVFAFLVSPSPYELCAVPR
# How it was run: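 CYP2D6 enzyme–substrate mix was held with compound for 10 min at room temperature, then NADPH regeneration solution was added and the reaction ran 1 h at room temperature. Luciferin product was detected by luminescence after 20 min with detection reagent.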
# [4] = molecular target: Cytochrome P450 2C19 (Homo sapiens) (UniProt P33261); assay: Cytochrome P450 Family 2 Subfamily C Member 19 (CYP2C19) small molecule antagonists: luciferase reporter qHTS assay (AID 1671197); further: nearly all actives have a fitted effect of over 65% in size; further: potency means the concentration at half of the fitted maximal effect; on activity change, negative = inhibition: series mostly up to about 120 µM
# Sequence of Cytochrome P450 2C19 (Homo sapiens) (P33261 whole entry, looked up): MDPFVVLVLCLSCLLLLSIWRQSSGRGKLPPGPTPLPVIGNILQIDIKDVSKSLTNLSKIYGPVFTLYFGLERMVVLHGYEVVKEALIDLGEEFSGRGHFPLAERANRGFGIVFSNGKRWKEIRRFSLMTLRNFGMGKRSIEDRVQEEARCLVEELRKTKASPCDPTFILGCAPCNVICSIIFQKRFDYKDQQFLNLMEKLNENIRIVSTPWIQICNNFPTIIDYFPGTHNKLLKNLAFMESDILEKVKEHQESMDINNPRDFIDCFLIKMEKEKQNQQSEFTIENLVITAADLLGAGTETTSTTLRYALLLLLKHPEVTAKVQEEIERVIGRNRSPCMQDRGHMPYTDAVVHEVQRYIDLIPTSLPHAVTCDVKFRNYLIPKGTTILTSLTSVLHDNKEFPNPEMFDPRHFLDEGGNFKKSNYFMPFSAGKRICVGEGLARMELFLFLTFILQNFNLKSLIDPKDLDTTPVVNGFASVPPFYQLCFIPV
# How it was run: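 Relative luminescence units recorded 20 min after the detection reagent stopped a 1 h, 37C CYP2C19 reaction on proluciferin substrate, which was started by NADPH regeneration following 10 min room-temperature compound preincubation; ketoconazole positive control.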
# [5] = molecular target: Cytochrome P450 1A2 (Homo sapiens) (UniProt P05177); assay: Cytochrome P450 Family 1 Subfamily A Member 2 (CYP1A2) small molecule antagonists: luciferase reporter qHTS assay (AID 1671199); further: nearly all actives have a fitted effect of over 50% in size; further: potency means the concentration at half of the fitted maximal effect; on activity change, negative = inhibition: series mostly up to about 120 µM
# Sequence of Cytochrome P450 1A2 (Homo sapiens) (P05177 whole entry, looked up): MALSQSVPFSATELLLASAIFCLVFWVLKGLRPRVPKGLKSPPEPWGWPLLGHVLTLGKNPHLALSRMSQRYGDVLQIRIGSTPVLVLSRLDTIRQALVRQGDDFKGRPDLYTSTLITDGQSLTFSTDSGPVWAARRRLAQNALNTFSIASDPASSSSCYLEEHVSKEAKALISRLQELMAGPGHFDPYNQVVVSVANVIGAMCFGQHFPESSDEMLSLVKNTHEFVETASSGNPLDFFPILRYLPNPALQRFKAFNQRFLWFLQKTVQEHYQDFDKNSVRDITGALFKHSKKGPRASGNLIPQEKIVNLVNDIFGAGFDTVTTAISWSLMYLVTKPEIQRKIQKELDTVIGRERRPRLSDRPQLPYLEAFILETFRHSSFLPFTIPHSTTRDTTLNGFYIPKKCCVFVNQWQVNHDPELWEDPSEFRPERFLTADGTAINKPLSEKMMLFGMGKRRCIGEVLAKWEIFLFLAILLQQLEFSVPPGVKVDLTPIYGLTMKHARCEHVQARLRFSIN
# How it was run: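 Human CYP1A2 activity measured with a P450-Glo proluciferin substrate; compounds in DMSO preincubated 10 min at room temperature with enzyme-substrate mix, then NADPH regeneration system added for 1 h. Luciferin detection reagent, 20 min, luminescence read.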
# [6] = molecular target: Voltage-gated inwardly rectifying potassium channel KCNH2 (Homo sapiens) (UniProt Q12809); assay: Human Ether-a-go-go-Related Gene (hERG) channel small molecule antagonists: fluorescence cell-based qHTS assay (AID 1671200); further: nearly all actives have a fitted effect of over 50% in size; further: potency means the concentration at half of the fitted maximal effect;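 on activity change, negative = inhibition: hERG-expressing U2OS cells given a thallium stimulus after FluxOR II dye loading; series mostly up to about 77 µM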
# Sequence of Voltage-gated inwardly rectifying potassium channel KCNH2 (Homo sapiens) (Q12809 whole entry, looked up): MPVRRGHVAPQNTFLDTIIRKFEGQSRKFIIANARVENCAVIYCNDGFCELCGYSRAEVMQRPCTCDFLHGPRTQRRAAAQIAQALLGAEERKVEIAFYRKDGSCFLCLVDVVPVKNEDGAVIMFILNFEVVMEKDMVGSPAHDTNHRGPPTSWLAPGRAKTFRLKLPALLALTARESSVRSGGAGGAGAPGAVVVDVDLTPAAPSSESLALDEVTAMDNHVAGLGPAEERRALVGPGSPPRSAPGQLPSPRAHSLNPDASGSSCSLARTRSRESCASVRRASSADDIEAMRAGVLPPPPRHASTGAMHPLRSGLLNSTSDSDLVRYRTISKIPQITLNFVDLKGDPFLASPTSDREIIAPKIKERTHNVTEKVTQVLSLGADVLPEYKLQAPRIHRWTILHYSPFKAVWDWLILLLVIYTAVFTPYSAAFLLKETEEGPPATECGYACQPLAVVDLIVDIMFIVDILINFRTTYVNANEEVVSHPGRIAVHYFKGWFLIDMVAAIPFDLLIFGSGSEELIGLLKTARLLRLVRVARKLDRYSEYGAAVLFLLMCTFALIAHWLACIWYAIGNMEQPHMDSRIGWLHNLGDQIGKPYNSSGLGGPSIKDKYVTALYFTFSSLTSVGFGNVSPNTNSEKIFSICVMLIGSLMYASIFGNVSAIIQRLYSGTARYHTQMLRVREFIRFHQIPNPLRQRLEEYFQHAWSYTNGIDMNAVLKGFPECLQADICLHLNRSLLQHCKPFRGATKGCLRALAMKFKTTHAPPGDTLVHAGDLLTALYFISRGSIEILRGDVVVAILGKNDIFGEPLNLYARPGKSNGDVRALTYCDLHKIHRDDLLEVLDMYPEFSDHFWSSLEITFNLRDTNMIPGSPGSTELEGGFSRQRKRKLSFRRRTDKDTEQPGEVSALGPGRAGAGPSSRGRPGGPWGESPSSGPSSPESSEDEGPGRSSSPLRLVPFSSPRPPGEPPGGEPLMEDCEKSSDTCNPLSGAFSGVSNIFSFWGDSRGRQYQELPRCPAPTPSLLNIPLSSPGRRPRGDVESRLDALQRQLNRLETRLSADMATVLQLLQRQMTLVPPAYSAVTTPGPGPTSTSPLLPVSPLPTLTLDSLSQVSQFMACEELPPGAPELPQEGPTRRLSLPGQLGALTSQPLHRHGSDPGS
# How it was run: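 Fluorescence at 540 nm emission (480 nm excitation) was recorded kinetically for 2 min at 1-second intervals once the thallium-containing stimulus reached cells previously loaded with FluxOR II dye.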
# [7] = molecular target: Cytochrome P450 2C9 (Homo sapiens) (UniProt P11712); assay: Cytochrome P450 Family 2 Subfamily C Member 9 (CYP2C9) small molecule antagonists: luciferase reporter qHTS assay (AID 1671198); further: nearly all actives have a fitted effect of over 50% in size; further: potency means the concentration at half of the fitted maximal effect; on activity change, negative = inhibition: series mostly up to about 120 µM
# Sequence of Cytochrome P450 2C9 (Homo sapiens) (P11712 whole entry, looked up): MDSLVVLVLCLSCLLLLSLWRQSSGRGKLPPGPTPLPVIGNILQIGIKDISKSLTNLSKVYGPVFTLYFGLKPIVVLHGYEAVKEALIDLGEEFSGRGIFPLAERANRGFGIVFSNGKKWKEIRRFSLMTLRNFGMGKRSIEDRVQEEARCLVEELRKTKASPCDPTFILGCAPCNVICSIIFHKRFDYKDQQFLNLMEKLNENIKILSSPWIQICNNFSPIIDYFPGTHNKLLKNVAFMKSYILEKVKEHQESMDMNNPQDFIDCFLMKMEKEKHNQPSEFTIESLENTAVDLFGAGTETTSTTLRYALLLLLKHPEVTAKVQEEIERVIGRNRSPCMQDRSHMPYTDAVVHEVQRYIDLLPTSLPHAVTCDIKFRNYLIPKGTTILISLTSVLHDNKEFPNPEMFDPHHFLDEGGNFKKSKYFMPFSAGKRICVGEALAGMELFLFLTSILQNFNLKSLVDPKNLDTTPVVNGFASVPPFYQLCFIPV
# How it was run: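 P450-Glo proluciferin substrate with CYP2C9 enzyme; 10 min RT preincubation, then NADPH regeneration 1 h at 37C; luciferin detection reagent 20 min RT, luminescence in relative luminescence units.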
# [8] = molecular target: Cytochrome P450 3A4 (Homo sapiens) (UniProt P08684); assay: Cytochrome P450 Family 3 Subfamily A Member 4 (CYP3A4) small molecule antagonists: luciferase reporter qHTS assay (AID 1671201); further: nearly all actives have a fitted effect of over 50% in size; further: potency means the concentration at half of the fitted maximal effect; on activity change, negative = inhibition: series mostly up to about 120 µM
# Sequence of Cytochrome P450 3A4 (Homo sapiens) (P08684 whole entry, looked up): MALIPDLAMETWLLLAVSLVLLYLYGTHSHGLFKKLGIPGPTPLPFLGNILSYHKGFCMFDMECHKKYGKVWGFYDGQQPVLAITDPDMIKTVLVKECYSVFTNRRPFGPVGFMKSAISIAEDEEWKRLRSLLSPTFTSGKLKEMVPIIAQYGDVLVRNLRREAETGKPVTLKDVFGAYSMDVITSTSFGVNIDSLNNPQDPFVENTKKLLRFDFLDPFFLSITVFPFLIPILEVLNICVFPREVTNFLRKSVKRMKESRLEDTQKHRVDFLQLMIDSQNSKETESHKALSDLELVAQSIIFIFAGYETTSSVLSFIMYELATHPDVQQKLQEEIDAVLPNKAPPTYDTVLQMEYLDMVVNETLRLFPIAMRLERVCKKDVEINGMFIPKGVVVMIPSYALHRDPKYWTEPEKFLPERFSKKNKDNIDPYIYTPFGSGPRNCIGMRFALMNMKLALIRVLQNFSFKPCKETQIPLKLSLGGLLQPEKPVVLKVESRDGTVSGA
# How it was run: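 qHTS, 1536-well. CYP3A4 + proluciferin substrate, cpd 10 min RT → NADPH regen 1 h RT → detection reagent 20 min → luminescence (RLU). Ketoconazole positive control.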
# [9] = molecular target: Acetylcholinesterase (Homo sapiens) (UniProt P22303); assay: Acetylcholinesterase (AChE) small molecule antagonists: fluorescence cell-based qHTS assay (AID 1347398; calls by dose curve; further: nearly all actives have a fitted effect of over 50% in size; further: potency means the concentration at half of the fitted maximal effect); conditions: Potency: AChE activity; outcome: AChE activity
# How it was run: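 Endogenous acetylcholinesterase of SH-SY5Y neuroblastoma cells is measured in situ. After overnight attachment and 30 min compound exposure, cells receive acetylthiocholine and Thiolite Green; fluorescence is read after 40 min at room temperature.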
smiles,measurement,setting,value
C[C@H](CN1CCOCC1)C(C(=O)N1CCCC1)(c1ccccc1)c1ccccc1,Potency,[1],inactive
same,Potency,[2],inactive
same,Potency,[3],43.3 µM (active)
same,Potency,[4],96.9 µM (active)
same,Potency,[5],inactive
same,Potency,[6],inactive
O=c1[nH]oc2c1CCNC2,Potency,[1],inactive
same,Potency,[2],inactive
same,Potency,[3],inactive
same,Potency,[4],inactive
same,Potency,[7],inactive
same,Potency,[5],inactive
same,Potency,[6],inactive
same,Potency,[8],inactive
CCC1(c2cccc(O)c2)CCCCN(C)C1 (stereo not drawn),Potency,[4],inactive
same,Potency,[5],inactive
same,Potency,[6],inactive
same,Potency,[8],inactive
CCNc1nc(Cl)nc(NC(C)(C)C)n1,Potency,[1],inactive
same,Potency,[9],inactive
same,Potency,[2],inactive
same,Potency,[5],11.2 µM (active)
same,Potency,[6],inactive
same,Potency,[8],inactive
CCCN1CCC[C@@H]2Cc3[nH]ncc3C[C@H]21,Potency,[1],inactive
same,Potency,[2],inactive
same,Potency,[3],30.9 µM (active)
same,Potency,[4],inactive
same,Potency,[7],inactive
same,Potency,[5],inactive
same,Potency,[6],inactive
same,Potency,[8],inactive
COc1ccc(CN2CCNCC2)c(OC)c1OC,Potency,[1],inactive
same,Potency,[9],inactive
same,Potency,[2],inactive
same,Potency,[6],inactive
CCCN1CCC[C@@H]2Cc3nc(N)ncc3C[C@H]21,Potency,[1],inactive
same,Potency,[2],inactive
same,Potency,[3],11 µM (active)
same,Potency,[5],inactive
same,Potency,[6],inactive
same,Potency,[8],inactive
CCC(=O)OC1(c2ccccc2)CCN(C)CC1,Potency,[3],37.5 µM (active)
same,Potency,[7],inactive
same,Potency,[5],inactive
same,Potency,[6],inactive
same,Potency,[8],inactive
Cn1c(N)nc2c3cccnc3ccc21,Potency,[1],inactive
same,Potency,[2],inactive
same,Potency,[3],12 µM (active)
same,Potency,[4],inactive
same,Potency,[7],inactive
same,Potency,[5],16.9 µM (active)
same,Potency,[6],inactive
same,Potency,[8],inactive
BrCc1ccc(Br)cc1,Potency,[2],inactive
same,Potency,[6],inactive
same,Potency,[8],inactive
CCOC(=O)C(Cl)Cc1cc(-n2nc(C)n(C(F)F)c2=O)c(F)cc1Cl (stereo not drawn),Potency,[1],inactive
same,Potency,[2],inactive
same,Potency,[7],7.1 µM (active)
same,Potency,[5],28.3 µM (active)
same,Potency,[6],24.5 µM (active)
same,Potency,[8],35.6 µM (active)
O=[N+]([O-])c1cccc(CCl)c1,Potency,[6],inactive
CN1C(=O)COc2c(C(=O)NC3CN4CCC3CC4)cc(Cl)cc21 (stereo not drawn),Potency,[2],inactive
same,Potency,[3],inactive
same,Potency,[4],inactive
same,Potency,[7],inactive
same,Potency,[5],inactive
same,Potency,[6],inactive
same,Potency,[8],inactive
N#CC(Br)(Br)C(N)=O,Potency,[3],71 µM (active)
same,Potency,[5],inactive
same,Potency,[6],inactive
same,Potency,[8],inactive
CS(=O)(=O)c1ccc(C(=O)C2C(=O)CCCC2=O)c(Cl)c1COCC(F)(F)F,Potency,[1],inactive
same,Potency,[2],inactive
same,Potency,[3],inactive
same,Potency,[4],inactive
same,Potency,[7],6.33 µM (active)
same,Potency,[5],inactive
same,Potency,[6],inactive
CCOC(=O)c1ncn2c1CN(C)C(=O)c1c(I)cccc1-2,Potency,[1],inactive
same,Potency,[9],inactive
same,Potency,[2],inactive
same,Potency,[5],inactive
same,Potency,[6],inactive
same,Potency,[8],inactive
CCCC(C)C1(CC)C(=O)N=C(S)NC1=O (stereo not drawn),Potency,[6],inactive
CC(=O)OCC1=C(C(=O)O)N2C(=O)[C@@H](N)[C@H]2SC1,"activity change, negative = inhibition",[1],-2.73% [at 23.6 µM]
same,"activity change, negative = inhibition",[9],-12.7% [at 23.8 µM]
same,"activity change, negative = inhibition",[2],-11.4% [at 23.6 µM]
same,Potency,[5],12 µM (active)
same,"activity change, negative = inhibition",[6],0.177% [at 15.8 µM]
same,"activity change, negative = inhibition",[8],-8.01% [at 23.6 µM]
Cc1ccc(S(=O)(=O)N[C@@H](CCCCN)C(=O)CCl)cc1,Potency,[2],inactive
same,Potency,[4],38.9 µM (active)
same,Potency,[7],inactive
same,Potency,[5],inactive
same,Potency,[6],inactive
C[N+]1(C)CCCCC1,Potency,[4],inactive
same,Potency,[6],inactive
same,Potency,[8],inactive
CCC1(CC)C(=O)C=CNC1=O,Potency,[1],inactive
same,Potency,[9],inactive
same,Potency,[2],inactive
same,Potency,[5],15.5 µM (active)
same,Potency,[6],inactive
same,Potency,[8],inactive
CC[C@H](O)C(C[C@H](C)N(C)C)(c1ccccc1)c1ccccc1,Potency,[1],inactive
same,Potency,[2],inactive
same,Potency,[7],inactive
same,Potency,[5],inactive
same,Potency,[6],inactive
C=CCN1CC[C@]23CCCC[C@H]2[C@H]1Cc1ccc(O)cc13,Potency,[7],inactive
same,Potency,[5],inactive
same,Potency,[6],inactive
Cc1cccc2sc3nncn3c12,Potency,[1],inactive
same,Potency,[2],inactive
same,Potency,[3],15.9 µM (active)
same,Potency,[4],inactive
same,Potency,[7],inactive
same,Potency,[5],31.7 µM (active)
same,Potency,[6],inactive
same,Potency,[8],20 µM (active)
CC(C)(C)c1cc(O)ccc1O,Potency,[1],inactive
same,Potency,[2],inactive
same,Potency,[4],39.9 µM (active) and 56.4 µM (active)
same,Potency,[7],31.7 µM (active)
same,Potency,[5],39.9 µM (active)
same,Potency,[6],inactive
same,Potency,[8],inactive
CCOC(=O)COc1ccc(Cl)cc1Cl,Potency,[1],inactive
same,Potency,[9],inactive
same,Potency,[2],inactive
same,Potency,[5],31.7 µM (active)
same,Potency,[6],inactive
same,Potency,[8],inactive
C=CCC1(C(C)CC)C(=O)NC(=O)NC1=O (stereo not drawn),Potency,[1],inactive
same,Potency,[2],inactive
same,Potency,[3],inactive
same,Potency,[5],21.9 µM (active)
same,Potency,[6],inactive
COc1ccc2c(C(=O)c3ccc(Cl)cc3)c(C)n(CC(=O)O)c2c1,Potency,[1],inactive
same,Potency,[2],inactive
same,Potency,[3],inactive
same,Potency,[7],15.5 µM (active)
same,Potency,[5],inactive
same,Potency,[6],inactive
same,Potency,[8],inactive
Oc1ccc2c3c1O[C@H]1[C@@H](O)C=C[C@H]4[C@@H](C2)NCC[C@@]341,Potency,[4],inactive
same,Potency,[7],inactive
same,Potency,[5],inactive
same,Potency,[6],inactive
same,Potency,[8],inactive
C[C@@H](N)[C@@H](O)c1ccccc1,Potency,[3],17.4 µM (active)
same,Potency,[4],21.9 µM (active)
same,Potency,[7],inactive
same,Potency,[5],inactive
same,Potency,[6],inactive
same,Potency,[8],inactive
N[C@@H](Cc1ccc(Oc2cc(I)c(O)c(I)c2)c(I)c1)C(=O)O,Potency,[9],inactive
same,Potency,[2],inactive
same,Potency,[3],inactive
same,Potency,[4],inactive
same,Potency,[7],11 µM (active)
same,Potency,[5],inactive
same,Potency,[6],inactive
CCOP(=S)(OCC)Oc1ccc(Cl)cc1Cl,Potency,[1],inactive
same,Potency,[2],inactive
same,Potency,[3],inactive
same,Potency,[4],0.399 µM (active)
same,Potency,[7],3.56 µM (active)
same,Potency,[5],2.83 µM (active)
same,Potency,[6],inactive
same,Potency,[8],2.83 µM (active)
CCOC(=O)C(SP(=S)(OC)OC)c1ccccc1 (stereo not drawn),Potency,[1],71 µM (active)
same,Potency,[9],22.4 µM (active)
same,Potency,[4],0.283 µM (active)
same,Potency,[7],1.26 µM (active)
same,Potency,[5],3.17 µM (active)
same,Potency,[8],2.83 µM (active)
